Results filed as inconclusive are left out. Entries that show only a call come without a potency. Active and inactive are the calls of the source. Calls follow the shape of the dose curve; as a rule, active = well fitted cell-killing curve with a large enough effect; inconclusive = small, poorly fitted or top-dose-only effect, or effect the other way; inactive = flat fitted curve, though single readings scatter.
Each compound was assayed on CASKI (assay: Primary qHTS to identify gynecologic anti-cancer compounds using libraries of approved drugs and bioactive compounds (AID 1345084; also: nearly all actives have a fitted effect of over 55% in size)). Details: Gynecologic cancer cell panel viability, ATPlite luminescence, 48 h; series mostly up to 57.5 µM.
How it was run: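 Cell viability after 48 h drug treatment, ATPlite luminescence readout; five doses.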

Structure (SMILES) | Potency
C/C=C(/C)C1C=CC2CC(C)CC(C)C2C1/C(O)=C1\C(=O)NC(CC(C)(O)C(=O)O)C1=O (stereo not drawn) | inactive
CS[C@]1(CO)C(=O)N2[C@H]3C(=CC=C[C@@H]3O)C[C@@]2(SC)C(=O)N1C | inactive
COc1ccc2c3c4n(c2c1)[C@@H](C=C(C)C)OOC(C)(C)C[C@@H]4N1C(=O)[C@@H]2CCCN2C(=O)[C@]1(O)[C@H]3OCC=C(C)C | inactive
C=CC(C)(C)c1[nH]c2c(CC=C(C)C)cc(CC=C(C)C)cc2c1C[C@@H]1NC(=O)[C@H](C)NC1=O | inactive
COc1cc(O)c2c(c1)/C=C/C[C@@H](O)[C@@H](O)C(=O)CCC[C@H](C)OC2=O | inactive
CC(=O)O[C@H]1CC[C@H]2[C@@H]3CC[C@H]4CC(=O)C=C(C)[C@]4(C)[C@H]3CC[C@]12C | inactive
COc1cc(N2CCN(C)CC2)ccc1N | inactive
COCC(C(=O)OC1CC2CCC(C1)N2C)c1ccccc1 (stereo not drawn) | inactive
N#CC(O[C@@H]1O[C@H](CO)[C@@H](O)[C@H](O)[C@H]1O)c1ccccc1 (stereo partly drawn) | inactive
CC[C@H]1C2CC3[C@@H]4N(C)c5ccccc5[C@]45C[C@@H]([C@H]2[C@H]5O)N3[C@H]1O | inactive
NC(=O)c1ncn2c1CN=C(c1ccccc1Br)c1cc(F)ccc1-2 | inactive
Cc1c(N2C(=O)[C@@H]3[C@H](O)CCN3C2=O)ccc(C#N)c1Cl | inactive
CC(=O)O[C@@H]1[C@H]2CC[C@H]3[C@@](C)(O)[C@@H]4C[C@H](O)C(C)(C)[C@@]4(O)[C@H](O)C[C@@]13C[C@@]2(C)O | inactive

Reference: PubChem BioAssay (NCATS)
